Screens deposited in PubChem by National Center for Advancing Translational Sciences (NCATS).
The full list was thinned out, with hits kept by preference.
Pf Dd2 growth: blocks in vitro growth of P. falciparum Dd2; P. falciparum Dd2 growth, SYBR Green, 72 h; Potency, µM (series often up to 28.9 µM), for inactives: at the top dose activity, negative = inhibition, hits mostly inhibitors; 120,000 tested, 4.3% active; AID 1347417; active = well fitted inhibition curve with a large enough effect;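 also: plate controls were DMSO vehicle for no effect and reference drug for full effect; nearly all actives have a fitted effect of over 65% in size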
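Infected erythrocytes (Dd2, 0.3% parasitemia, 2.5% hematocrit final) are added to compound in RPMI-1640/Albumax II medium, grown 72 h at 37C in low oxygen, then lysed with saponin/Triton-X containing SYBR Green and read by fluorescence.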
The depositor's hits bear a star; ! = repeats disagree; [ ] = dose if it differs, or a comment. Potency is read from the fitted curve at half-maximal effect.

How did CCn1cc(CN2CCc3nn(CC4CC4)c(=O)n3CC2)cn1 do in these assays?
Pf Dd2 growth: -3%

Results for Cn1cccc1C(=O)N1CCCN(S(=O)(=O)c2ccccc2)CCC(=O)NCC1 ?
Pf Dd2 growth: -11%

What do the screens show for `COc1ccc(OC)c([C@@H]2Nc3ccc(C(=O)O)cc3[C@@H]3C=CC[C@@H]32)c1`?
Pf Dd2 growth: 12%

How did CCc1cccc(NC(=O)c2ccc3c(c2)N(C)C2CCCCCN2C3=O)c1 (centres undefined) do in these assays?
Pf Dd2 growth: -27%

What do the screens show for `Cc1cccc(-c2nc3c4ccccc4nc(N4CCN(c5ccc(F)cc5)CC4)n3n2)c1`?
Pf Dd2 growth: -3%

Results for Cc1csc(NC(=O)c2ccc3c(c2)OCC(=O)N(Cc2cnn(C)c2)C3)n1 ?
Pf Dd2 growth: inactive

What do the screens show for `O[C@H]1CC[C@@H](Cc2cc(-c3ccc(F)cc3)on2)O[C@@H]1CNC1CCNCC1`?
Pf Dd2 growth: -20%[44.1 µM]

Results for Cc1ccccc1-c1cc(-c2c(C)noc2C)c2cncn2c1 ?
Pf Dd2 growth: 3.2µM*

Results for CNC(=O)CCC[C@@H]1[C@H]2CCCN3CCC[C@@H](CN1C(=O)NCc1ccc(C)cc1)[C@@H]23 ?
Pf Dd2 growth: -18%

What do the screens show for `COCCN1C(=O)c2ccccc2C(C(=O)Nc2nnc(C(C)C)s2)C12CCCCC2` (centres undefined)?
Pf Dd2 growth: 11µM*

What do the screens show for `O=C(c1cc(COc2c(F)cccc2F)on1)N1CCCCC1CCc1ccccc1` (centres undefined)?
Pf Dd2 growth: -17%

What do the screens show for `CCOc1ccc(-c2cc3nc(C4CCN(C(=O)OC(C)(C)C)CC4)c(C(=O)Nc4cc(OC)ccc4OC)cn3n2)cc1`?
Pf Dd2 growth: 4µM*

What do the screens show for `O=C([C@H]1C[C@H](Oc2ccccc2)CN1C(=O)C1CCC1)N1CCOCC1`?
Pf Dd2 growth: 10%

Results for CCN(C(=O)Cn1c(SCC(=O)NCc2ccccc2)nc2ccccc21)c1cccc(C)c1 ?
Pf Dd2 growth: -23%

Results for Cc1nc2ccc(C(=O)N[C@@H]3CCOC[C@H]3Oc3ccccn3)cc2s1 ?
Pf Dd2 growth: -6%

Results for O=S(=O)(Cc1ccccc1)NC[C@H]1Cn2c(-c3ccc(Cl)cc3)cnc2CO1 ?
Pf Dd2 growth: -7%[44.1 µM]

Results for COCc1cc(CC2(NCc3ccc(OC)cc3)COC2)no1 ?
Pf Dd2 growth: -12%[44.1 µM]

How did COCCN1CC(CO)C2(CCN(Cc3cccc(Cl)c3)CC2)C1 (centres undefined) do in these assays?
Pf Dd2 growth: 10µM*

What do the screens show for `COc1cccc(N2C(=O)NC(=NC3CCCCC3)C23CCCN(C(=O)c2ccccc2F)C3)c1` (centres undefined)?
Pf Dd2 growth: 49%

Results for O=C(c1ccccc1F)N1CCC2(CC1)NC(=O)N(Cc1ccc(F)cc1)C2=O ?
Pf Dd2 growth: -5%

How did C=CCN1CCC2(CCC1=O)CN(c1ccc(C#N)cn1)CCN2C (centres undefined) do in these assays?
Pf Dd2 growth: -1%

How did Cn1cccc1C(=O)NCC(=O)N1CCCCCNC(=O)CC1c1ccccc1 (centres undefined) do in these assays?
Pf Dd2 growth: 35%

Results for COC(=O)CNC(=O)c1nc(-c2ccsc2)c2cnccn12 ?
Pf Dd2 growth: -8%[44.1 µM]

How did COc1cccc([S+](=O)([O-])N2CCC3(CC2)CC(=O)Nc2ccccc2O3)c1 do in these assays?
Pf Dd2 growth: -10%

Results for CC1CCc2c(cc(-c3ccccc3)n2-c2ccc(C(=O)NC(C)C)cc2)C1 (centres undefined) ?
Pf Dd2 growth: inactive

How did CC(C)CNc1ccc2c(n1)C(C)(C(=O)NC1CC1)CN(Cc1ccccc1)C2 (centres undefined) do in these assays?
Pf Dd2 growth: -19%[44.1 µM]

What do the screens show for `CCCCOc1c(CNC(C)c2ncccc2C)cccc1OC` (centres undefined)?
Pf Dd2 growth: 5.6µM*

How did O=C(NCCc1noc(-c2cccnc2)n1)c1c2c(nc3ccccc13)CCCC2 do in these assays?
Pf Dd2 growth: inactive

Results for COc1ccc(CNC(=O)C2CN(S(=O)(=O)C3CC3)CC23CCCCC3)c(OC)c1 (centres undefined) ?
Pf Dd2 growth: -18%

Results for O=C(c1ccc(-c2ncc3cnc(-c4ccccc4)cn23)cc1)N1CCS(=O)(=O)CC1 ?
Pf Dd2 growth: inactive

What do the screens show for `Cc1cc(C(=O)N[C@@H]2C[C@H](Cn3cc(C4CC4)nn3)[C@@H](O)[C@H]2O)no1`?
Pf Dd2 growth: 3%[44.1 µM]

What do the screens show for `Cn1nc(C(=O)N2CCc3nn(CC4CC4)c(=O)n3CC2)c2ccccc21`?
Pf Dd2 growth: 18%

How did COc1cccc(-n2c(SCC(=O)Nc3cccc(C)c3)nc3c([nH]c4ccccc43)c2=O)c1 do in these assays?
Pf Dd2 growth: 10µM*

What do the screens show for `COCCN1CCOC[C@H]2CCN(C(=O)c3ccco3)C[C@H]21`?
Pf Dd2 growth: inactive

How did COC(=O)CN1C(=O)[C@@H]2C[C@@H](O)CN2C2(CN(C3Cc4ccccc4C3)C2)C1=O do in these assays?
Pf Dd2 growth: 17%[44.1 µM]

What do the screens show for `COc1ccc(C(=O)Nc2ccc3c(c2)CCCN3S(=O)(=O)c2ccc(C)cc2)cc1`?
Pf Dd2 growth: inactive

Results for O=C(c1ccc(Cl)cc1)N1CCC2(Cc3ccccc3CNC2=O)C1 (centres undefined) ?
Pf Dd2 growth: 8%

Results for CC(C)(C)NC(=O)N[C@H](Cc1ccccc1)C(=O)N1CCOCCNC(=O)CC1 ?
Pf Dd2 growth: 12%

What do the screens show for `Cn1ncc(N2CCC(C(=O)NCC3CC3)C2)cc1=O` (centres undefined)?
Pf Dd2 growth: inactive

What do the screens show for `CNC(=O)C1CCC(Cn2c(=O)c3sccc3n(CC(=O)N3CCC(C)CC3)c2=O)CC1` (centres undefined)?
Pf Dd2 growth: 8%

How did Cc1ccc2nc(CO[C@H]3CN(Cc4ccc(C(F)(F)F)cc4)C[C@H]3F)[nH]c2c1 do in these assays?
Pf Dd2 growth: 8.9µM*

How did Cc1noc(C)c1CC(=O)N1CCC2(CC1)N(CC1CC1)C(=O)CS2=O (centres undefined) do in these assays?
Pf Dd2 growth: 1%

How did O=C(COc1ccccc1)N1CCC2(CC1)NC(=O)N(c1cccc(F)c1)N2 do in these assays?
Pf Dd2 growth: inactive

Results for CCO[C@H]1CN(Cc2cnc(SCc3ccccc3)nc2)C[C@@H]1O ?
Pf Dd2 growth: -18%

What do the screens show for `Cc1ccccc1Cn1c(=O)n(CC2CCC(C(=O)N3CCC(C)CC3)CC2)c(=O)c2sccc21` (centres undefined)?
Pf Dd2 growth: 11µM*

Results for c1cc(CN2CCn3c(nnc3C3CCCNC3)C2)cs1 (centres undefined) ?
Pf Dd2 growth: 9%[44.1 µM]

Results for NC(=O)[C@@H]1CCCN1CC[C@H]1CN(C(=O)NC2CCCCC2)CC[C@H]1CC(=O)O ?
Pf Dd2 growth: 29%[44.1 µM]

What do the screens show for `Cn1ncc2c(C(=O)NC3CC3)cc(-c3cccc(C(F)(F)F)c3)nc21`?
Pf Dd2 growth: -22%

Results for CCOC(=O)c1c(C)oc2nc(C)nc(N3CCN(c4ccccc4F)CC3)c12 ?
Pf Dd2 growth: 3.2µM*

Results for COc1ccc(C(=O)N2CCC(N3CC4CC(C3)[C@H]3CCCC(=O)N3C4)CC2)c(C)c1 (some centres undefined) ?
Pf Dd2 growth: -7%

Results for COc1c(Cl)cc(C(=O)Nc2cc(-c3nc4ccccc4[nH]3)ccc2C)cc1Cl ?
Pf Dd2 growth: -28%

How did Cc1ccc(NC(=O)c2c(C)oc3ccc(O)c(CN4CCCCCC4)c23)c(C)c1 do in these assays?
Pf Dd2 growth: 1.1µM*

How did COc1ccc(CN2CCCC(c3nn(-c4ccc(Cl)cc4)c(=O)[nH]3)C2)cc1 (centres undefined) do in these assays?
Pf Dd2 growth: inactive

Results for CN1c2cc(C(=O)Nc3ccccc3)ccc2C(=O)N2CCCCC21 (centres undefined) ?
Pf Dd2 growth: inactive
